Assay outcomes (PubChem)
The list is not random: actives were taken first. Their share in the collection is about 5.2%.
PLK1 PBD inh: PLK1 (human) polo-box domain binding inhibition | P53350 | Plk1 PBD binding of FITC phosphopeptide, fluorescence polarization | Potency, µM, for inactives: max response, negative = inhibition, most hits filed as inhibitors | 2.8% of 360,000 active | AID 720504; note: series mostly up to about 57 µM; nearly all actives have a fitted effect of over 65% in size
IDH1 R132H inh: inhibitors of human mutant IDH1 R132H | O75874 | IDH1-R132H enzyme, NADPH consumption, diaphorase/resazurin fluorescence | Potency, µM (top dose mostly 76.6 µM), inactives show at the top dose activity change, negative = inhibition, actives largely listed as inhibitors | 0.093% of 390,000 active | AID 602179; note: nearly all actives have a fitted effect of over 65% in size
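IDH1-R132H (0.5 ug/mL) preincubated 30 min with compound, then NADPH (0.016 mM) and alpha-KG (2 mM) added; 80 min at RT, pH 7.5. Remaining NADPH coupled via diaphorase/resazurin to fluorescence (540/590 nm); concentration-response curves normalized to no-enzyme control.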
rTrxR1 inhibitor: inhibitors of rat thioredoxin reductase 1 | recombinant rTrxR1, NADPH fluorescence consumption, selenite substrate | 1% of 390,000 active | Potency, µM (highest dose often 114 µM), without a hit: top-dose activity change, negative = inhibition, most hits filed as inhibitors | O89049; note: nearly all actives have a fitted effect of over 65% in size
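Rat TrxR1 (90 nM in the dispensed reagent) was pre-reduced with 400 uM NADPH for 5 min at room temperature, then incubated with compound for 15 min. After 400 uM selenite was added, NADPH fluorescence (Ex 340/Em 450 nm) was followed for 8 min.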
Sfp PPTase inh: blocks B. subtilis Sfp PPTase activity; Q9F4F7; 3.5% of 310,000 active; Potency, µM, inactives show largest response in the series, negative = inhibition, usual class: inhibitors; AID 1490; Biochemical Sfp PPTase activity, qHTS;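 note: the enzyme is Sfp with the accession as filed and its product quenches rhodamine fluorescence; 0% = enzyme reaction without inhibitor and -100% = no enzyme wells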
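Sfp 15 nM + cpd, 15 min RT; start w/ rhodamine-CoA 5 uM, BHQ-2-YbbR 12.5 uM (final); 50 mM Hepes pH 7.6, 10 mM MgCl2, 0.01% NP-40, 0.01% BSA; read 525/598 nm at 0 and 30 min.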
VDR inh: vitamin D3 receptor (human) inhibition; VDR-SRC2-3 peptide fluorescence polarization, 2 h; P11473; Potency, µM, without a hit: max response, negative = inhibition, actives largely listed as inhibitors; 0.93% of 400,000 active
Target sequence (P11473 whole entry, looked up): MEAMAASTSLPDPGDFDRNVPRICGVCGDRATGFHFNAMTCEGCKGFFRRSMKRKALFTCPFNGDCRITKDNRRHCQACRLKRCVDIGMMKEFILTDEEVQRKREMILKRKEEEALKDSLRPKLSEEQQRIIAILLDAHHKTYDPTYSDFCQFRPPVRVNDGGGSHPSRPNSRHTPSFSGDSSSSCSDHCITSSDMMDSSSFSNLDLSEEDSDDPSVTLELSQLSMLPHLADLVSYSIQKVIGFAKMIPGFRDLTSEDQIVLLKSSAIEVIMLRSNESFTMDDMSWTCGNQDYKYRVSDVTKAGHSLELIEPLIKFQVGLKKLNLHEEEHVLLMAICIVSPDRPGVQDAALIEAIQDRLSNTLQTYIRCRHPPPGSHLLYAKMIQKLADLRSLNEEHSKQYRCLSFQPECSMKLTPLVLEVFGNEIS
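Fluorescence polarization assay of small-molecule disruption of VDR binding to coregulator peptide SRC2-3. Compounds and controls pin-transferred, then read after 2 h incubation at ambient room temperature.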
TrxR1 substrate: substrates of rat thioredoxin reductase 1; O89049; purified TrxR1 substrate turnover, NADPH consumption readout; Potency, µM (series often up to 114 µM), for the others: at the highest dose activity change, negative = substrate turnover; 0.01% of 390,000 active; note: nearly all actives have a fitted effect of over 50% in size
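Rat TrxR1, dispensed at 90 nM, was prereduced with 400 uM NADPH (final) for 5 min at ~22 deg C, then incubated with compound 15 min before 400 uM selenite. A first-read NADPH fluorescence drop versus no-compound background flagged substrates.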
TbPYK inh: Trypanosoma brucei pyruvate kinase inhibition, cherry-pick confirmation; shares compounds with PLK1 PBD inh; recombinant TbPYK, Kinase-Glo ATP luminescence; Potency, µM (titrated, usually from 76.9 µM), inactives show at the highest dose activity change, negative = inhibition, hits mostly inhibitors; 67% of 890 active; note: nearly all actives have a fitted effect of over 70% in size
TbPYK orthogonal: orthogonal confirmation of Trypanosoma brucei pyruvate kinase inhibitors. shares compounds with PLK1 PBD inh. recombinant TbPYK, ADP-Glo luminescence, 60 min. Potency, µM (doses to about 76.9 µM), inactives show at the top dose activity change, negative = inhibition, usual class: inhibitors. 62% of 890 active; note: nearly all actives have a fitted effect of over 75% in size
An asterisk follows results filed as active; ? = inconclusive; / = not tested or not shown; [ ] = remark or other dose. Calls come from the whole dose curve; as a rule, active = well fitted curve in the direction sought with a large enough effect; inconclusive = small, poorly fitted or top-dose-only effect, or another doubt; inactive = no such curve, though single readings can be large; an effect the other way counts as inactive or inconclusive. Unless noted, % is set by controls: 0 for no effect and ±100 for the full control effect; potency is the fitted concentration of half-maximal effect.

SMILES	PLK1 PBD inh	IDH1 R132H inh	rTrxR1 inhibitor	Sfp PPTase inh	VDR inh	TrxR1 substrate	TbPYK inh	TbPYK orthogonal
O=c1[nH]c(=S)n(-c2ccc(Cl)cc2)c(O)c1C=Nc1ccc(N2CCOCC2)cc1	?	4%	-24%	2%	-19%	-11%	/	/
O=C1NC(=O)N(c2ccc(F)cc2)C(=O)/C1=C/c1ccc(N2CCOCC2)cc1	12µM*	0%	?	40µM*	-25%	7%[57.1 µM]	?	?
C=CCN1C(=O)/C(=C/c2cccs2)C(=O)NC1=S	5.3µM*	4%	10µM*	20µM*	?	-11%	22µM*	35µM*
O=C1NC(=O)N(CCc2ccc(F)cc2)C(=O)/C1=C/c1ccco1	1.1µM*	0%	?	50µM*	39%	9%	32µM*	?
CC[n+]1c(/C=C/C=C/c2ccc(N(C)C)cc2)sc2ccccc21	0%	17%	-3%[57.1 µM]	?	-154%	-23%[57.1 µM]	32µM*	10%
CC[n+]1c(/C=C/N(C)c2ccccc2)sc2ccc(Cl)cc21	-12%	3%	-11%	-19%	1%	2%[57.1 µM]	/	/
CC(C)=CC1C(C(=O)OCc2coc(Cc3ccccc3)c2)C1(C)C (stereo not given)	/	/	/	-3%	?	/	/	/
CCC(CC)c1nnc(NC(=O)CC(C)c2ccccc2)s1 (stereo not given)	?	-2%	21%	-17%	-1%	2%	/	/
CN1CCN(C(=S)c2ccc([N+](=O)[O-])cc2)CC1	5.3µM*	-2%	20%	13µM*	?	13%	5µM*	13µM*
C=C1[C@@H](O)C2C=CC[C@H](C)C(=O)[C@@](C)(O)C=C[C@@H](OC(C)=O)[C@@]23C(=O)N[C@H](Cc2ccccc2)[C@@H]3[C@@H]1C (stereo not given in full)	/	/	/	-14%	1%	/	/	/
COc1ccccc1N1C(=O)NC(=O)/C(=C/c2ccc([N+](=O)[O-])s2)C1=O	3.4µM*	6%	?	22µM*	45µM*	-9%	?	?
COc1ccc(N2C(=O)NC(=O)/C(=C\c3cn(CC(=O)N4CCOCC4)c4ccccc34)C2=O)c(OC)c1	11µM*	11%	-28%	-1%	?	-10%	/	/
O=C(c1ccccc1)c1cn(CC(=O)N2CCCC2)c2ccccc12	-3%	4%	-6%[57.1 µM]	-3%	14%	-1%[57.1 µM]	/	/
CC#C[C@]1(O)CC[C@H]2C3C=C(C)C4=CC(=O)C=C[C@]4(C)[C@H]3[C@@H](O)C[C@@]21C (stereo not given in full)	/	/	/	2%	0%	/	/	/
Cc1ccccc1-c1cncnc1NCCc1cnc[nH]1	/	/	/	9%	-11%	/	/	/
CC1CC2CC(=O)C3CCCN4CCCC2[C@]34C1 (stereo not given in full)	/	/	/	15%	3%	/	/	/
NCC(N)C(=O)c1ccccc1 (stereo not given)	/	/	/	-3%	-10%	/	/	/
Cc1ccc(/C=C2\C(=O)NC(=S)N(c3ccc(F)cc3)C2=O)o1	3.8µM*	-6%	?	45µM*	-6%	1%	16µM*	20µM*
CCc1ccc(-n2c(SC(CC)C(=O)N(CC)CC)nc3n[nH]c(C)c3c2=N)cc1 (stereo not given)	/	?	19%[57.1 µM]	/	-8%	3%[57.1 µM]	/	/
COc1ccc(CN2C(=O)NC(=O)/C(=C\c3ccco3)C2=O)cc1	1.2µM*	-3%	?	71µM*	54%	-5%	28µM*	?
COc1ccc(-n2c(-c3ccccc3[N+](=O)[O-])nc3ccccc3c2=O)cc1	21µM*	-4%	19%	-4%	?	-3%	/	/
COc1ccc(N2C(=O)CS(=O)C(c3ccccc3)C2=O)cc1 (stereo not given)	2.4µM*	8%	50µM*	1.6µM*	35µM*	3%	13µM*	25µM*
CCOC(=O)[C@]12Cc3cc(OC)ccc3[C@H]1N(Cc1ccccc1)C(=O)c1ccccc12	-13%	-8%	15%	/	-23%	-5%	/	/
CC(=O)N1CCN(c2ccc(OCC3CO[C@@](Cn4ccnc4)(c4ccc(Cl)cc4Cl)O3)cc2)CC1 (stereo not given in full)	/	/	/	-49%	?	/	/	/
CC(=O)OC1CC[C@@]2(C)C3CC(=O)[C@]4(C)C(C(C)=O)=CCC4C3CC[C@H]2C1 (stereo not given in full)	/	/	/	-9%	2µM*	/	/	/
SMILES	PLK1 PBD inh	IDH1 R132H inh	rTrxR1 inhibitor	Sfp PPTase inh	VDR inh	TrxR1 substrate	TbPYK inh	TbPYK orthogonal
O=C1NC(=O)N(c2ccc3c(c2)OCO3)C(=O)/C1=C\c1ccc(-c2ccccc2C(=O)O)o1	3µM*	5%	-28%	50µM*	?	-1%	13µM*	?
O=C1NC(=O)N(c2ccccc2)C(=O)/C1=C/c1ccoc1	5.3µM*	-10%	?	?	-4%	-4%[57.1 µM]	?	-28%
Cc1ccc(/C=C2\C(=O)NC(=S)N(c3ccccc3F)C2=O)s1	1.2µM*	-9%	13µM*	14µM*	?	-9%	7.9µM*	11µM*
O=C1NC(=O)N(c2cccc(Cl)c2)C(=O)/C1=C\c1ccc(Sc2nc3ccccc3[nH]2)o1	2.7µM*	?	8.9µM*	40µM*	?	5%	16µM*	16µM*
Cn1c(O)c(/C=C2\C=c3ccccc3=NC2=O)c(=O)n(C)c1=O	?	21%	35µM*	45µM*	79µM*	-5%	?	16%
C[C@]12CCC3C(CC[C@H]4C[C@@H](O)CC[C@]34C)[C@@H]1CCC2=O (stereo not given in full)	/	/	/	19%	-15%	/	/	/
CC(C)CC1C(=O)N2CCC[C@H]2[C@]2(O)O[C@](NC(=O)[C@@H]3C=C4c5cccc6[nH]c(Br)c(c56)C[C@H]4N(C)C3)(C(C)C)C(=O)N12 (stereo not given in full)	/	/	13%	/	-20%	-4%	/	/
COc1ccc2c(c1O)-c1cc(O)cc3c1[C@@H](C2)N(C)CC3	/	/	/	-3%	3%	/	/	/
COC[C@]12CN(C=O)C3C4C(OC)C1[C@@]3(C1CC3(O)C(OC)C(O)C4(OC(C)=O)C1C3OC(=O)c1ccccc1)[C@@H](OC)CC2O (stereo not given in full)	/	/	/	8%	-6%	/	/	/
CC(=O)OCC1=C(C(=O)O)N2C(=O)[C@@H](NC(=O)CCC[C@@H](N)C(=O)O)[C@H]2SC1	/	/	-13%[57.1 µM]	/	2%	-3%[57.1 µM]	/	/
O=C(Oc1ccccc1)N1CCC[C@@]2(CCN(Cc3cc(C(F)(F)F)cc(C(F)(F)F)c3)C2)C1	/	/	/	10%	?	/	/	/
N#CCCn1cc(C=C2C(=O)NC(=O)NC2=O)c(-c2ccccc2)n1	2.7µM*	-5%	15%[11.4 µM]	-24%	-39%	6%[11.4 µM]	16µM*	32µM*
